ALDH1A1 inh = ALDH1A1 (human) enzyme inhibition. P00352. Potency, µM (series often up to 75.3 µM), without a hit: at the highest dose activity, negative = inhibition, most hits filed as inhibitors. 220,000 tested, 7.3% active. Purified ALDH1A1, NADH fluorescence, propionaldehyde substrate;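 note: potency is the fitted concentration of half-maximal effect; plate controls were no enzyme wells and a reference inhibitor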
Target sequence (P00352 whole entry, looked up): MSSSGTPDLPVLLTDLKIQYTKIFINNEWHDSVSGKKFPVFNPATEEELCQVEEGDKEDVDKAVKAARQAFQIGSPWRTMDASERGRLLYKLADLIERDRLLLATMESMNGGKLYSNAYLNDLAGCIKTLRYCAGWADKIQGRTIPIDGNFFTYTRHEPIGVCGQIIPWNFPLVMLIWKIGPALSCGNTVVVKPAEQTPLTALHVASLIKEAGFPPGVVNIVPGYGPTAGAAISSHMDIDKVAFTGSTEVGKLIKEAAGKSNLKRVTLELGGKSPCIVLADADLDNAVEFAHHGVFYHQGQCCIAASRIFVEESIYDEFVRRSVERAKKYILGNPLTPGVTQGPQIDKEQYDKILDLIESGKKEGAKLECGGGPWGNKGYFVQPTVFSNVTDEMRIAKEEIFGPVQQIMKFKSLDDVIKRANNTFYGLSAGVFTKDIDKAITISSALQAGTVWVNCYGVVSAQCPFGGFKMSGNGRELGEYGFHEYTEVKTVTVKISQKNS
IMPase Li inh = IMPase inhibition in cells with lithium potentiation. CHO-M1 cells, IP1 TR-FRET (IP-One), carbachol + lithium. Potency, µM (top dose mostly 59.4 µM), for the others: at the highest dose activity, negative = IMPase inhibition, usual class: inhibitors. 210,000 tested, 0.35% active; active = well fitted curve in the direction sought with a large enough effect; inconclusive = small, poorly fitted or top-dose-only effect, or another doubt; inactive = no such curve, though single readings can be large; an effect the other way counts as inactive or inconclusive;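 note: IP1 builds up when IMPase is blocked and the TR-FRET signal falls; potency is the fitted concentration of half-maximal effect; plate controls were basal vehicle for no effect and high inhibitor control for full effect; nearly all actives have a fitted effect of over 50% in size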
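Steps: plate 2000 CHO-M1 cells per well and culture 16–30 h; add compound and lithium; incubate 30 min, 37C; add d2-IP1 tracer and Eu cryptate anti-IP1 antibody in lysis buffer; read after 10 min at room temperature.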
HPGD inh = inhibitors of human 15-hydroxyprostaglandin dehydrogenase (HPGD). P15428. purified HPGD, NADH fluorescence kinetic, PGE2 substrate. Potency, µM, for the others: top-dose activity change, negative = inhibition, most hits filed as inhibitors. 150,000 tested, 4.3% active; note: potency is the fitted concentration of half-maximal effect; % is set by controls: 0 for no effect and ±100 for the full control effect
Target sequence (P15428 whole entry, looked up): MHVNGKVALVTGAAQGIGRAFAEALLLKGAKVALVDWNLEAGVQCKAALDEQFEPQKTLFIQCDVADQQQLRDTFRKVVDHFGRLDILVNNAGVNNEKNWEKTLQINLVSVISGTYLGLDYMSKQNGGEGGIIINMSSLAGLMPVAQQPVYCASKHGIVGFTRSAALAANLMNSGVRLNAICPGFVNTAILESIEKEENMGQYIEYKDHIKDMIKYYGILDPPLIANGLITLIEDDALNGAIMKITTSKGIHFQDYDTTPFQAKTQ
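20 nM HPGD preincubated 15 min at room temperature with compound in 50 mM Tris-HCl pH 8, 0.01% Tween 20. Started with 1 mM NAD+ and 30 uM prostaglandin E2; NADH fluorescence (360/450 nm) read 5 times over 30-s intervals, last minus first.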
KinaseGlo FLuc = Kinase-Glo luciferase inhibition (counter-screen). AID 1379. Kinase-Glo luciferase, ATP luminescence, 8 min. Potency, µM (highest dose often 38.3 µM), without a hit: at the highest dose activity change, negative = inhibition, most hits filed as inhibitors. 200,000 tested, 0.28% active. Q27757; active = well fitted curve in the direction sought with a large enough effect; inconclusive = small, poorly fitted or top-dose-only effect, or another doubt; inactive = no such curve, though single readings can be large; an effect the other way counts as inactive or inconclusive; note: potency is the fitted concentration of half-maximal effect; % is set by controls: 0 for no effect and ±100 for the full control effect; nearly all actives have a fitted effect of over 60% in size
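Kinase-Glo luciferase light output from ATP and luciferin was measured with 10 uM ATP, within the enzyme's linear range. Buffer: 50 mM imidazole pH 7.2, 50 mM KCl, 7 mM MgCl2, 0.01% Tween 20, 0.05% BSA; luminescence read after 8 min at ambient temperature.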
Lamin A splicing = modulators of lamin A splicing; 200,000 tested, 0.01% active; AID 1487; HeLa LMNA splicing GFP/RFP minigene ratio, 48 h; Potency, µM (doses to about 46.1 µM), inactives show top-dose ratio change, negative = inhibition, actives largely listed as inhibitors; active = well fitted inhibition curve with a large enough effect in the signal ratio, with a control signal flat, not every such curve was filed as active; inconclusive = small, poorly fitted or top-dose-only effect, or effect the other way, or a change in a side signal; the % refers to the signal ratio; note: potency is the fitted concentration of half-maximal effect; % is set by controls: 0 for no effect and ±100 for the full control effect
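Read-out is the ratio of GFP to DsRed2 object intensity, acquired by 488 nm laser-scanning cytometry on HeLa lamin A-EGFP minigene reporter cells. Compound incubation 48 hrs at 37 °C in Opti-MEM with 2% FBS; DMSO 0.5% final.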
HPGD inh cf = human HPGD enzyme inhibition, confirmation | 90 tested, 90% active | shares compounds with HPGD inh | Potency, µM (titrated, usually from 57.1 µM), without a hit: top-dose activity change, negative = inhibition, actives largely listed as inhibitors | recombinant HPGD, NADH fluorescence, PGE2 substrate; calls by dose curve
Active calls of the source: *; [ ] = another dose, or the depositor's remark. In the library only some 9% were active in any assay of this set; here they are far more common. Unless noted, calls come from the whole dose curve; as a rule, active = well fitted inhibition curve with a large enough effect (not every such curve was filed as active); inconclusive = small, poorly fitted or top-dose-only effect, or another doubt; inactive = no such curve, though single readings can be large or run the other way.

`O=C(Nc1ccc(C(F)(F)F)cc1)C1(c2cccs2)CCOCC1` gave Lamin A splicing 20%[46 µM].
`Cc1cccc(N2C(=O)CC(Sc3ncn[nH]3)C2=O)c1` (stereo not drawn) gave ALDH1A1 inh 14µM*, IMPase Li inh -2% and KinaseGlo FLuc -3%.
Screening COC(=O)CSc1nc2nc(C)c(Br)cc2[nH]1 returned ALDH1A1 inh -9%, IMPase Li inh -12%[38.3 µM], HPGD inh -17%, KinaseGlo FLuc -3%, Lamin A splicing -3% and HPGD inh cf inconclusive.
O=C(COC(=O)c1cnccn1)c1ccc(Cl)cc1 was read as ALDH1A1 inh 0%, IMPase Li inh -1%, KinaseGlo FLuc -4% and Lamin A splicing inconclusive.
O=C(CSc1nc(-c2ccccc2)nn1C(=O)c1ccccc1)Nc1cccc([N+](=O)[O-])c1 was read as ALDH1A1 inh 22µM*, IMPase Li inh 15%[38.3 µM], HPGD inh 1.3µM*, KinaseGlo FLuc -1%, Lamin A splicing 19% and HPGD inh cf 2.5µM*.
`C/C=C(\C)C(=O)OC1[C@@H]2C=C3C4CC(=O)OC(c5ccoc5)[C@]4(C)CCC3[C@@](C)(C2=O)C(C(O)C(=O)OC)C1(C)C` (stereo partly drawn) gave ALDH1A1 inh -5%, IMPase Li inh 3%, HPGD inh 2% and KinaseGlo FLuc 2%.
For C=CCc1cccc2cc(-c3nc4ccc(C)cc4[nH]3)c(=O)oc12 the results were Lamin A splicing 6%[46 µM].
Screening COc1cc(CN2CCNC(=O)C2CC(=O)NCCC2=CCCCC2)cc(OC)c1 (stereo not drawn) returned ALDH1A1 inh 20µM*, IMPase Li inh 0%, KinaseGlo FLuc 2% and Lamin A splicing inconclusive.
`[O-]/C(=C(\C(=S)Nc1cccc2ccccc12)[n+]1ccccc1)c1ccc(OC(F)F)cc1` gave ALDH1A1 inh 19µM*, IMPase Li inh 4%, KinaseGlo FLuc -1% and Lamin A splicing 3%[46 µM].
Screening O=C(c1ccc2c(c1)OCCO2)N1CCCCC1 returned ALDH1A1 inh -12%, IMPase Li inh 20%[38.3 µM], HPGD inh 0.13µM*, KinaseGlo FLuc -2%, Lamin A splicing 0% and HPGD inh cf 0.22µM*.
`O=S(=O)(Nc1cc(Sc2cccc3cccnc23)c(O)c2ccccc12)c1ccccc1` gave ALDH1A1 inh inconclusive, IMPase Li inh 12%, HPGD inh 1.1µM*, KinaseGlo FLuc -1%, Lamin A splicing inconclusive and HPGD inh cf 0.63µM*.
Cc1ccc(S(=O)(=O)N2CCOCC2)cc1NC(=O)CNC1CCCC1 was read as ALDH1A1 inh -4% and Lamin A splicing -2%[46 µM].
O=C(CN1CCC(c2nc3ccccc3s2)CC1)N1CCCCC1 was read as ALDH1A1 inh inconclusive, IMPase Li inh 10% and KinaseGlo FLuc 2%.
c1ccc(-c2noc(CC3CCCCC3)n2)nc1 was read as ALDH1A1 inh -8%, IMPase Li inh 4% and KinaseGlo FLuc -3%.
`O=S(=O)(CCNCc1cccs1)c1ccc(Cl)cc1` gave ALDH1A1 inh inconclusive and Lamin A splicing -8%[46 µM].
For CC1CCCC(C)N1C(=O)c1cc2ncc(CCCl)cn2n1 (stereo not drawn) the results were ALDH1A1 inh inconclusive, IMPase Li inh -2%, HPGD inh 1µM*, KinaseGlo FLuc 0%, Lamin A splicing inconclusive and HPGD inh cf 0.79µM*.
O=C(CC1C(=O)NCCN1Cc1c(F)cccc1Cl)NC1CCCC1 (stereo not drawn) was read as ALDH1A1 inh 2%, IMPase Li inh 8% and KinaseGlo FLuc 2%.
`N/C(Cc1cccs1)=N\OC(=O)COc1ccc(Cl)cc1Cl` gave ALDH1A1 inh -10%, IMPase Li inh 47%[38.3 µM], HPGD inh -17%, KinaseGlo FLuc -2% and Lamin A splicing -4%.
Cc1ccsc1/C=N/NC(=O)C(=O)NCC(C)C was read as ALDH1A1 inh 11%, IMPase Li inh -6% and KinaseGlo FLuc -16%.
CSC1=C(C#N)C(c2ccccc2Cl)C2=C(N1)c1ccccc1C2=O (stereo not drawn) was read as ALDH1A1 inh inconclusive, IMPase Li inh 15%[38.3 µM], HPGD inh inconclusive, KinaseGlo FLuc -3% and Lamin A splicing 7%.
COc1ccc(OC)c(C(=O)c2ccc(C(=O)N3CCCCC3)cc2)c1 was read as ALDH1A1 inh inconclusive, IMPase Li inh -1%[38.3 µM], HPGD inh 0.25µM*, KinaseGlo FLuc 0%, Lamin A splicing -11% and HPGD inh cf 0.2µM*.
O=C1c2ccccc2CC1Sc1nnc(-c2ccccn2)o1 (stereo not drawn) was read as ALDH1A1 inh 3.2µM*, IMPase Li inh -20%[38.3 µM], HPGD inh inconclusive, KinaseGlo FLuc 5% and Lamin A splicing 10%.
For O=C(C1CCC(Cn2c(=S)[nH]c3ccccc3c2=O)CC1)N1CCOCC1 (stereo not drawn) the results were ALDH1A1 inh 2%, IMPase Li inh -8%[38.3 µM], HPGD inh 1.6µM*, KinaseGlo FLuc 9%, Lamin A splicing inconclusive and HPGD inh cf 2.5µM*.
Screening O=C(c1cn(-c2ccccc2)nc1-c1cccc([N+](=O)[O-])c1)N1CCCCC1 returned ALDH1A1 inh inconclusive, IMPase Li inh -1%, KinaseGlo FLuc 4% and Lamin A splicing inconclusive.
`COC(=O)[C@@H]1CCCN1Cc1nc(Cc2ccccc2F)no1` gave ALDH1A1 inh inconclusive, IMPase Li inh 8% and KinaseGlo FLuc 1%.
CC1=NOC(=O)/C1=C/c1ccc(-c2ccc(Cl)cc2)o1 was read as ALDH1A1 inh 4µM*, IMPase Li inh 23%[38.3 µM], HPGD inh 1.1µM*, KinaseGlo FLuc 13%, Lamin A splicing inconclusive and HPGD inh cf 1.1µM*.
CC1CC(C)CN(C(=O)CSc2nc(Cc3cccs3)nc3ccccc23)C1 (stereo not drawn) was read as ALDH1A1 inh inconclusive, IMPase Li inh 21%[38.3 µM], HPGD inh -19%, KinaseGlo FLuc 2% and Lamin A splicing inconclusive.
`c1ccccc1` gave ALDH1A1 inh 10%, IMPase Li inh -4% and HPGD inh -3%.
